Assay outcomes from PubChem BioAssay.
PNC assembly inh – inhibitors of perinucleolar compartment assembly; PC3M PTB-GFP, PNC prevalence imaging, 16 h; hits give low values; activity change (PNC), negative = inhibition, % at 10 µM; 3.1% of 140,000 active; AID 2417;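 active means readout at or below -70, meaning at least 70% loss of cells showing the perinucleolar compartment, a nuclear body marking cancer cells; inconclusive means readout between -30 and a set limit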;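 further: plate controls were DMSO wells for no effect and camptothecin positive control wells for full effect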
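Compounds are pinned in duplicate onto adhered PC3M cells stably expressing GFP-tagged PTB and incubated 16 h at 37 C. Cells are then fixed, nuclei stained with Hoechst, and PNC-positive cells counted.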
HPGD inh – blocks human HPGD enzyme activity | Potency, µM, without a hit: at the highest dose activity change, negative = inhibition, hits mostly inhibitors | purified HPGD, NADH fluorescence kinetic, PGE2 substrate | 4.3% of 150,000 active | AID 894 | P15428; further: potency means the concentration at half of the fitted maximal effect
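20 nM HPGD preincubated 15 min at room temperature with compound in 50 mM Tris-HCl pH 8, 0.01% Tween 20. Started with 1 mM NAD+ and 30 uM prostaglandin E2; NADH fluorescence (360/450 nm) read 5 times over 30-s intervals, last minus first.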
LMNA splice mod – modulators of lamin A splicing; HeLa LMNA splicing GFP/RFP minigene ratio, 48 h; Potency, µM (titrated, usually from 46.1 µM), for inactives: top-dose ratio change, negative = inhibition, most hits filed as inhibitors; 0.01% of 200,000 active; AID 1487; active means well fitted inhibition curve with a large enough effect in the signal ratio, with a control signal flat, not every such curve was filed as active; inconclusive means small, poorly fitted or top-dose-only effect, or effect the other way, or a change in a side signal; the % refers to the signal ratio; further: potency means the concentration at half of the fitted maximal effect
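Read-out is the ratio of GFP to DsRed2 object intensity, acquired by 488 nm laser-scanning cytometry on HeLa lamin A-EGFP minigene reporter cells. Compound incubation 48 hrs at 37 °C in Opti-MEM with 2% FBS; DMSO 0.5% final.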
ALDH1A1 block – blocks purified human ALDH1A1 activity; 7.3% of 220,000 active; Purified ALDH1A1, NADH fluorescence, propionaldehyde substrate; Potency, µM (doses to about 75.3 µM), without a hit: top-dose activity, negative = inhibition, most hits filed as inhibitors; AID 1030; P00352;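 further: potency means the concentration at half of the fitted maximal effect; plate controls were no enzyme wells and a reference inhibitor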
Target sequence (P00352 whole entry, looked up): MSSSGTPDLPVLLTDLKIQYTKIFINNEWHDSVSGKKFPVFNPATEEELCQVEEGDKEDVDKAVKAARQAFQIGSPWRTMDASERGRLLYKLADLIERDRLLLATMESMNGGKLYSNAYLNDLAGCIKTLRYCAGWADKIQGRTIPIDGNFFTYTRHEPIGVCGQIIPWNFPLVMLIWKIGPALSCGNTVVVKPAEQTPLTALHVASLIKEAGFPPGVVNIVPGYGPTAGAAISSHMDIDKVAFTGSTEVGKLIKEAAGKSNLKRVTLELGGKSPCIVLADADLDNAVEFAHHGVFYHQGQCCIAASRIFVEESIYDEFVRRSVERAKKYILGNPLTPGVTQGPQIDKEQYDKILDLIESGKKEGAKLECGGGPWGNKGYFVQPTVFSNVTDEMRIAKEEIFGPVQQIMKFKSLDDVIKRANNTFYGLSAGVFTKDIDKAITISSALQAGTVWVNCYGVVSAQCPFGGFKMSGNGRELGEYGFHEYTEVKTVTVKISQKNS
KinaseGlo FLuc – counter-screen: inhibitors of Kinase-Glo firefly luciferase | Potency, µM (highest dose often 38.3 µM), inactives show at the top dose activity change, negative = inhibition, hits mostly inhibitors | Kinase-Glo luciferase, ATP luminescence, 8 min | 0.28% of 200,000 active; active means well fitted inhibition curve with a large enough effect; inconclusive means small, poorly fitted or top-dose-only effect; further: potency means the concentration at half of the fitted maximal effect; nearly all actives have a fitted effect of over 60% in size
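Recombinant Kinase-Glo luciferase, 10 uM ATP (linear range), luciferin; imidazole pH 7.2 / KCl / MgCl2 / Tween / BSA buffer; 8 min RT; luminescence.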
IMPase cell inh – IMPase inhibition in cells; P97697; CHO-M1 cells, IP1 accumulation, HTRF TR-FRET ratio; inhibition (IP1 accumulation), % at 46.1 µM; 120,000 tested, under 10 active; AID 901; active means well fitted curve in the direction sought with a large enough effect in the signal ratio, not every such curve was filed as active; inconclusive means small, poorly fitted or top-dose-only effect, or a change in a side signal; inactive means no such curve, though single readings can be large or run the other way; the % refers to the signal ratio;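 further: cells stimulated with carbachol in lithium chloride buffer; plate controls were DMSO basal wells for no effect and reference inhibitor wells for full effect; higher means more IMPase inhibition seen as more IP1 and lower FRET ratio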
Target sequence (P97697 whole entry, looked up): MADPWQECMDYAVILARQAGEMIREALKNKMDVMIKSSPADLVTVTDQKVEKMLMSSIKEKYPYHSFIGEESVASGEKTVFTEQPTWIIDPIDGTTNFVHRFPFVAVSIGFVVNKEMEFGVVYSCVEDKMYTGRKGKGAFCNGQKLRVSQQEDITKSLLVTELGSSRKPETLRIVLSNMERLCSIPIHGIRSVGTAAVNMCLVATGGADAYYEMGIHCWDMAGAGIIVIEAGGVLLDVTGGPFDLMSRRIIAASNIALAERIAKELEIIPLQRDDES
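Cellular IMPase inhibition is scored as a rise in cytosolic IP1, detected by competitive TR-FRET between d2-labelled IP1 and a europium anti-IP1 antibody. M1-expressing CHO cells were stimulated with carbachol for 30 min at 37C, with lithium (50 mM LiCl) present in the buffer.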
An asterisk follows results filed as active; ? = inconclusive; . = no result shown; [ ] = another dose, or the depositor's remark. In the library only some 10% were active in any assay of this set; here they are far more common. Unless noted, the call rests on the fitted dose curve; in most records, active means well fitted inhibition curve with a large enough effect (not every such curve was filed as active); inconclusive means small, poorly fitted or top-dose-only effect, or another doubt; inactive means no such curve, though single readings can be large or run the other way. Unless noted, on the % scale 0 is the no-effect control and ±100 the full control effect.

SMILES	PNC assembly inh	HPGD inh	LMNA splice mod	ALDH1A1 block	KinaseGlo FLuc	IMPase cell inh
CCOC(=O)Cc1csc(NC(=O)c2csc3c2CCCC3)n1	-16	?	3%	14µM*	-4%	-3
COc1ccc(N2CCN(C(=O)c3cccc(Cn4cc(Cl)cn4)c3)CC2)cc1	-112*	-13%	?	-7%	-3%	34
O=S(=O)(c1ccccc1)N1CCC2(CCCN(Cc3cc(C(F)(F)F)cc(C(F)(F)F)c3)C2)CC1	.	-14%	.	?	-2%	.
CCOC(=O)c1c(CN(CC)CC)oc2ccc(OC)cc12	-100*	-16%	-6%	-5%	0%	-5
CCOc1ccccc1N(CC)C(=O)Cn1ncc2c([nH]c3ccccc32)c1=O	.	.	2%[46 µM]	.	.	.
CN(C)c1ncc2nc(-c3ccc(F)cc3)c(=O)n(C)c2n1	.	.	17%	?	.	.
Cc1cc(Cl)c(S(=O)(=O)N2CCSCC2)cc1OCC(=O)NC1CCCCC1	-9	-15%	?	7.9µM*	6%	8
CCOC(=O)CNS(=O)(=O)c1cc(-c2nn(C)c(=O)c3ccccc23)ccc1C	?	16µM*	-10%	?	-3%	-2
Cc1ccc(C)c(NC2=CC(=O)CC(C)(C)C2)c1C#N	-9	-11%	?	13µM*	-3%	-4
CCc1ccccc1-n1cnc2cc(C(=O)NC3CCCCCC3)ccc21	.	.	-8%[46 µM]	.	.	.
Cc1ccc2c(n1)sc1c(-c3ccc(Br)cc3)c(C#N)c(N)nc12	7	?	6%	?	-3%	10
CCCOc1cccc(C(=O)O)c1	?	-4%	7%	5%	4%	11
Cc1c(Cl)ccc2sc(NC(=O)c3ccc(S(=O)(=O)N4CCCC4)cc3)nc12	.	.	12%[46 µM]	.	.	.
Cc1ccc(C)c(NC(=O)C(c2ccccc2)N2CCOCC2)c1 (stereo not given)	.	.	.	16µM*	8%	.
Cc1ccccc1/C=N/NC(=O)c1sccc1C	0	-26%	5%	3%	13µM*	.
CS(=O)(=O)N1CCN(C(=O)c2ccc(-c3ccccc3)cc2)CC1	-83*	-11%	-2%	-11%	0%	-3
Cc1cccc(NC(=O)CSc2nnc(-c3ccco3)c(-c3ccco3)n2)c1	.	.	24%[46 µM]	7.9µM*	-1%	.
O=C(Nc1nccs1)c1ccc(-c2ccccc2Cl)o1	?	?	-21%	25µM*	-14%	-11
COc1ccc(NC(=O)N2CCCC3(CCN(C(C)=O)CC3)C2)cc1	.	-10%	.	2%	-4%	.
COc1ccc(CCNc2oc(COc3ccc(Br)cc3)nc2C#N)cc1OC	-6	-12%	19%	4%	-5%	23
CCOc1ccc(OCC)c(NC(=O)CC(C)n2nc(C)cc2C)c1 (stereo not given)	.	.	7%[46 µM]	.	.	.
CN(C)Cc1ccccc1-c1nc(N(C)C)c2ccccc2n1	.	.	?	28%	.	.
Cc1ccc2c(c1)N(C(=O)N1CCC(C(=O)Nc3cccc(F)c3)CC1)CCO2	.	.	1%[46 µM]	.	.	.
O=C(CC1(O)C(=O)N(CCc2ccccc2)c2ccc(Br)cc21)c1ccccc1 (stereo not given)	.	.	.	.	.	-11
COc1ccc(OCC(=O)Nc2nc(-c3ccc(Br)cc3)ns2)cc1	.	.	-9%[46 µM]	.	.	.
SMILES	PNC assembly inh	HPGD inh	LMNA splice mod	ALDH1A1 block	KinaseGlo FLuc	IMPase cell inh
O=C(NCc1ccccc1)c1cnc2sc(N3CCCC3)nn2c1=O	.	.	-8%[46 µM]	.	.	.
COc1ccc(/C=C/C(=O)c2ccc(O)cc2O)cc1	.	32µM*	?	?	-10%	.
O=S(=O)(O)c1cc(N=Nc2cccc3ccccc23)c(O)c2ncccc12	.	?	.	-7%[13.5 µM]	-12%[7.66 µM]	.
O=C(c1cc(-c2ccccn2)nc2c(Cl)cccc12)N1CCN(S(=O)(=O)c2ccccc2)CC1	49	-16%	-3%	16µM*	2%	.
Cc1cc(C)nc(N/C(=N/S(=O)(=O)Cc2ccccc2)Nc2ccccc2)n1	-22	-13%	-6%	13µM*	0%	.
Cc1cc2c(cc1NS(=O)(=O)c1ccc(NC(=O)CC(C)C)cc1)n(C)c(=O)c(=O)n2C	.	.	-4%[46 µM]	.	.	.
Cn1c(C(=O)NCc2ccccc2)cc2oc3ccccc3c21	-106*	?	?	?	-5%	13
CC(Oc1ccccc1F)C(=O)/C=C/N(C)C (stereo not given)	-13	28µM*	?	19%	-1%	7
CC1Cc2ccccc2N1CC(=O)NC(c1ccccc1)c1ccccc1 (stereo not given)	42	-8%	-9%	?	3%	3
COc1ccc(/C=N/n2c(SC)nnc2-c2ccccc2)c(OC)c1OC	-125*	?	?	?	-2%	-1
Cc1ccc(C(=O)N2CCCC(c3ccc(Cl)cc3)=N2)cc1	.	.	-8%[9.22 µM]	13µM*	-1%	.
CC(=O)N1[C@H](Cc2ccccc2)C=C[C@]1(C)C(=O)O	.	-13%	.	28µM*	0%	.
CCc1ccccc1NC(=O)Cn1c(=O)n(-c2ccc(C)cc2)c(=O)c2c1c1cc(C)ccc1n2C	.	.	15%[46 µM]	.	.	.
O=C(Nc1nccs1)c1ccc(-c2ccc([N+](=O)[O-])cc2)o1	.	.	?	22µM*	-5%	.
CCn1nc(C)c(CCN(C)C(=O)Nc2cccc(Cl)c2C)c1C	.	.	4%[46 µM]	.	.	.
COc1ccc(CNc2nc(SCC(=O)NCc3ccco3)nc3ccccc23)cc1	?	10µM*	0%	?	8%	3
Cc1c(C(=O)NCc2ccc3c(c2)cc(C)n3C)cccc1[N+](=O)[O-]	50	1.8µM*	-4%	6%	7%	.
C=CCn1c(SCC(=O)NC(=O)NCc2ccco2)nc2sc(C)c(C)c2c1=O	?	-9%	-2%	0%	-1%	?
O=C1/C(=C/c2cccnc2)SC(=S)N1CC1CCCO1 (stereo not given)	.	.	-11%[46 µM]	5µM*	1%	.
Cc1ccc(Cl)cc1N1CCN(CCCNC(=O)Cn2ncc3c([nH]c4ccccc43)c2=O)CC1	.	.	-3%[46 µM]	.	.	.
O=S(=O)(CC(CN1CCCC1)N1CCCC1)c1ccc2ccccc2c1 (stereo not given)	-100*	-11%	?	?	1%	-6
CC1CCN(Cc2c(C#N)c3ccccc3n2C)CC1	50	-2%	2%	32µM*	-2%	0
C=CCSc1nc2sc3c(c2c(=O)n1CC)CCc1ccccc1-3	-4	2.2µM*	1%	1.6µM*	-8%	-6
COc1ccc(NC(=O)CSc2nc3c(c(-c4cccs4)c2C#N)CN(C)CC3)cc1OC	6	-15%	3%	14µM*	-1%	4
